Assay outcomes from PubChem.
GLP1R cytotox: cytotoxicity in counter-screen for GLP-1R inverse agonists | HEK293 cAMP-luciferase reporter cells, luminescence, 24 h | Potency, µM (highest dose often 38.3 µM), most hits filed as inhibitors | actives 0.13% (n = 410,000) | AID 624418;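 also: loss of luciferase light is scored as toxicity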
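To flag toxic compounds, the library was rerun on cells for 24 hr at 37 deg C and 5% CO2. Viability-linked luminescence was captured 12 min after adding luciferase detection reagent.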
BRCA1 expr up: activators of BRCA1 expression | Potency, µM (titrated, usually from 46.1 µM), usual class: activators | AID 624202 | actives 1.1% (n = 380,000) | MCF7-BRCA1-FFLuc reporter, luminescence, 48 h; response scale: scaled: vehicle 0%, 10 µM genistein 100%; also: nearly all actives have a fitted effect of over 80% in size
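Activators of BRCA1 expression were detected as increased firefly luciferase luminescence in engineered MCF7 cells after 48 h compound incubation. Signals were scaled to genistein 10 microM as full activation.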
GLP1R inv ag: acts as inverse agonist at human GLP-1 receptor | Potency, µM (doses to about 38.3 µM), most hits filed as inhibitors | AID 624417 | P43220 | HEK293 GLP-1R CRE-luciferase, luminescence, 24 h; GLP-1R form is constitutively active | actives 1.6% (n = 410,000); also: nearly all actives have a fitted effect of over 55% in size
Target sequence (P43220 whole entry, looked up): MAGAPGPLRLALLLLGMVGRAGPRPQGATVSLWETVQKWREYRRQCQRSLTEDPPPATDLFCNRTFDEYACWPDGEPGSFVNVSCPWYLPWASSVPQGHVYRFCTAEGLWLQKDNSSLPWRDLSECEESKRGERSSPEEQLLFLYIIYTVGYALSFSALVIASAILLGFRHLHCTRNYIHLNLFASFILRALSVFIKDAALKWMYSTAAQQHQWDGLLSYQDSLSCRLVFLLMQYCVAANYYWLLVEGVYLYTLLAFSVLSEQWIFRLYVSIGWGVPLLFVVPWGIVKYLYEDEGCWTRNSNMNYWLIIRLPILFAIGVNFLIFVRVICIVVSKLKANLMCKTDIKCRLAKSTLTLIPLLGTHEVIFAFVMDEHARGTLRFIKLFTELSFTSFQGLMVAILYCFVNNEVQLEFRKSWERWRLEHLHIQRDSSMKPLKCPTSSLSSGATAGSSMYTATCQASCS
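HEK293 cells stably co-expressing constitutively active GLP-1R and a cAMP-responsive luciferase reporter were seeded in DMEM with 10% Nu serum, given compounds after 12 h, and incubated 24 h at 37 deg C. Luminescence was then read.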
a7 integrin act: integrin-mediated muscular dystrophy alleviation activation | alpha7betagal myoblasts, beta-gal FDG fluorescence, 48 h | Potency, µM (series often up to 38.3 µM), usual class: activators | actives 0.064% (n = 350,000) | AID 624291; also: nearly all actives have a fitted effect of over 60% in size
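alpha7betagal+/- myoblasts (passage 13, 250/well) treated 48 h at 37C with compounds at 1:260 dilution of DMSO stock. Lysed, then beta-galactosidase activity read as FDG fluorescence (ex 480/em 540) after 30 min, with pre-read for autofluorescence.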
GLP1R ag: agonists of human GLP-1 receptor; AID 624172; HEK293 GLP-1R CRE-luciferase, luminescence, 4-6 h; cells express a hypersensitive GLP-1R form; Potency, µM (doses to about 45.6 µM), actives largely listed as activators; actives 0.007% (n = 380,000); P43220
Numbers stand for hits; - = inactive; ? = inconclusive; . = no result shown; [ ] = another dose, or the depositor's remark. An excerpt weighted towards active compounds, which were near 2.7% of everything screened. Calls follow the shape of the dose curve; as a rule, active = well fitted curve in the direction sought with a large enough effect; inconclusive = small, poorly fitted or top-dose-only effect, or another doubt; inactive = no such curve, though single readings can be large; an effect the other way counts as inactive or inconclusive.

SMILES	GLP1R cytotox	BRCA1 expr up	GLP1R inv ag	a7 integrin act	GLP1R ag
O=[N+]([O-])c1ccccc1S(=O)(=O)N1CCN(c2nc(-c3ccccc3)nc3ccccc23)CC1	.	-	.	.	.
O=[N+]([O-])c1ccc(C=NNc2ccccc2)cc1	-	-	5µM	-	-
O=C(CCn1c(=O)c2cccn2c2cccnc21)N1CCN(c2ccccc2)CC1	-	.	-	.	.
CN1CCN(CC2(O)CCN(S(=O)(=O)c3ccc(Cl)cc3)CC2)CC1	-	-	0.89µM	-	-
CCn1nc(C)c(CN2CCc3c([nH]c4ccccc34)C2C(C)(C)C)c1C (stereo not given)	-	-	7.1µM	-	-
Cc1ccc(C)c(N2CCN(C(=O)C3CCCN(Cc4nc(-c5cccc(Cl)c5)oc4C)C3)CC2)c1 (stereo not given)	-	.	-	.	.
CCc1nn(CC(=O)NCCCN(CC)CC)c(=O)c2cc3sc(C)cc3n12	-	-	10µM	-	-
CC(C)CNC(=S)NC(=O)c1ccc([N+](=O)[O-])cc1	?	-	10µM	-	-
CCOc1ccccc1NC(=O)CCS(=O)(=O)c1ccc2c(c1)oc(=O)n2C	-	.	-	.	.
O=C1c2ccccc2NC(c2ccc3c(c2)OCO3)N1Cc1ccco1 (stereo not given)	.	-	.	.	.
O=C(Cc1coc2cc3c(cc12)CCC3)NC1CCCCCCC1	-	-	?	-	-
CN1CCc2c(sc3c2C(=O)NC(c2cn(Cc4ccccc4)c4ccccc24)N3)C1 (stereo not given)	-	-	4µM	-	-
CCC(=O)N(CCC(c1ccccc1)c1ccc2c(c1)OCO2)Cc1ccc(OC(C)C)cc1 (stereo not given)	-	-	13µM	.	-
O=C(NCc1cccc(F)c1)C1=Cc2cc(Br)ccc2OC1	-	.	?	.	.
Cc1ccc(COn2c(-c3ccc(Cl)cc3Cl)nc3ncccc32)cc1	-	-	10µM	-	-
O=[N+]([O-])c1ccc(CSc2nc3ccccc3[nH]2)cc1	-	4µM	-	-	-
CCc1nn2c(=O)cc(COc3ccc(/C=C(\C#N)C(=O)Nc4ccc(C)cc4)cc3)nc2s1	-	-	-	.	-
C#CC(=O)N(c1ccc(OC)cc1OC)C(C(=O)NC1CCCC1)c1cccs1 (stereo not given)	?	-	?	-	-
Cc1cccc(C)c1OCc1cc(C(=O)N2CCN(c3ccccc3)CC2C)no1 (stereo not given)	-	-	?	-	-
CCOc1ccccc1CNc1ccc2cc(S(=O)(=O)N3CCC(C)CC3)ccc2n1	-	.	?	.	.
CC1CCCN(C(=O)CNC(=O)c2cccs2)C1 (stereo not given)	-	10µM	-	-	-
Cc1cccc2cc(C#N)c(NCCCNS(=O)(=O)c3ccc(Cl)cc3)nc12	-	-	10µM	-	-
Cc1ccc(/C=N/NC(=O)Nc2ccccc2)o1	-	13µM	-	-	-
C(=Nc1ccc(/C=C/c2ccnc3ccccc23)cc1)c1cccs1	.	-	.	.	.
C=C(C)COc1ccc(-c2[nH]ncc2Oc2ccccc2OCC)c(O)c1	-	-	?	-	-
SMILES	GLP1R cytotox	BRCA1 expr up	GLP1R inv ag	a7 integrin act	GLP1R ag
Cc1ccc(CNC(=O)c2ccc(C)s2)cc1	-	13µM	-	-	-
O=C(Nc1ccc(N2CCCCC2)cc1)c1ccc(F)cc1	-	?	-	-	-
Cc1cccc(C)c1OC(=O)CCN1C(=O)C2C3C=CC(C4CC34)C2C1=O (stereo not given)	-	-	7.1µM	-	-
COc1cccc(CN(C)C(c2ccccc2)c2ccccc2)c1OC	-	-	?	-	-
C(#Cc1ccccc1)Cn1nnc2ccccc21	-	13µM	-	?	-
CN(C(=O)C=Cc1ccccc1)c1ccccc1	-	-	-	-	-
CN=C(NC)NCc1ccccc1	.	.	.	.	-
O=C1CCCN2N=C(SCC(=O)N3N=C(c4ccc(Br)cc4)CC3c3ccc(F)cc3)SC2=N1 (stereo not given)	-	-	?	-	-
COc1ccc(C(C(=O)NC2CCCCC2)N(C(=O)CCl)c2ccc(OC)cc2)cc1 (stereo not given)	-	-	?	-	-
CCOP(=O)(OCC)C(Nc1ccccc1)c1ccc2c(c1)OCO2 (stereo not given)	-	-	?	-	-
Cc1cc(C)nc(NC(=O)Nc2ccc3c(c2)OCO3)c1	-	?	-	-	-
O=C(NC1CC1)c1ccc2nc(-c3ccco3)c(-c3ccco3)nc2c1	.	-	.	.	.
Cn1c(Sc2ccccc2Cl)c(C=O)c2ccccc21	-	-	?	-	-
COc1ccc2nc(N3C(=O)CNC3=S)sc2c1	7.9µM	-	?	-	-
CCCN(C(=O)c1cc2c(s1)-c1ccccc1OC2)c1ccccc1F	-	-	?	.	-
CC(C)(C)c1ccc(C(=O)N2CCC(C(=O)NCC3CCCO3)CC2)cc1 (stereo not given)	-	8.9µM	-	-	-
CCC(Cn1nnc2ccccc2c1=O)NC(=O)Nc1cccc(Cl)c1 (stereo not given)	-	.	-	.	.
C/C=C(/C)C(=O)O[C@@H]1c2c(ccc3ccc(=O)oc23)O[C@@H]1C(C)(C)OC(=O)/C(C)=C\C	-	-	13µM	-	-
CCOC(=O)Nc1sc2c(c1C(N)=O)CCC(C)C2 (stereo not given)	-	-	-	-	-
CC(C)SCCCCOc1ccc2ccccc2c1	-	8.9µM	-	-	-
CCc1ccc(NC(=O)CN2CCN(C3CCCCC3)C(=O)C2=O)cc1	-	.	-	.	.
Cc1ccc(CNC(=O)C(Cc2ccccc2)n2cccc2)cc1 (stereo not given)	-	-	?	-	-
CCOc1cc(CNCCCN2CCOCC2)cc(Br)c1OCc1ccccc1Cl	?	-	4.5µM	-	-
CCN(CC)CCOC(=O)c1ccc(NC(=O)CCCN2C(=O)S/C(=C/c3ccc(OC)cc3)C2=S)cc1	?	-	2.8µM	-	-
FC(F)C(F)(F)Oc1cccc(Nc2nccn3c(-c4ccc5ccccc5c4)cnc23)c1	-	-	11µM	.	-
SMILES	GLP1R cytotox	BRCA1 expr up	GLP1R inv ag	a7 integrin act	GLP1R ag
COc1ccc(/C=N/Nc2cc(C)nc(-n3nc(C)cc3C)n2)c(OC)c1	?	-	1.3µM	-	-
CCCCCC(O)(c1ccccc1)C(CN1CCOCC1)c1ccccc1 (stereo not given)	-	-	10µM	-	-
COC(=O)C(=O)C/C(=N/Nc1ncnc2ccccc12)c1ccc(Cl)cc1	-	-	-	10µM	-
COCc1nc(-c2ccc(-c3ccc(OC)cc3)nc2OC)no1	-	-	-	-	-
CC(C)Cc1cc(C(=O)NCc2cccs2)no1	-	12.6µM	?	-	-
CCCC(=O)OCc1cnc(C)c2oc(=O)c(C(=O)Nc3cccc(C(F)(F)F)c3)cc12	-	-	-	.	-
CCn1cc(CN2CCCC(C(=O)Nc3cccc(-c4cc5ccccc5[nH]4)c3)C2)c(C)n1 (stereo not given)	?	-	11µM	-	-
